PubChem BioAssay
Activity calls are given as the source filed them.

Assays:
[1] = tested on: Plasmodium falciparum Sir2 (PF13_0152, Sir2A); assay: pfSir2 binders on small-molecule microarrays, primary screen, biochemical, small-molecule microarray, 635 nm fluorescence (AID 1098); conditions: small-molecule microarray binding, fluorescence 635 nm; higher = more signal;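 also: score merges spot fluorescence intensity with its signal-to-noise ratio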
[2] = small-molecule microarray binders of probe aDKK1, primary screen, biochemical, biotinylated probe, 635/667 nm fluorescence (AID 1099); conditions: higher = more signal;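 also: score merges 667nm spot fluorescence with signal to noise across triplicate slides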
[3] = small-molecule microarray binders of probe aCHRDL2, primary screen, biochemical, biotinylated probe, 635/667 nm fluorescence (AID 1100); conditions: higher = more signal
[4] = splicing luciferase reporter signal modulators, primary screen, spliceosome inhibition project, cell-based, HEK293, splice +/- reporter (AID 1101); conditions: luminescence, 24 h, higher = more signal, called active from +8 up or from −8 down;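 also: HEK293 cells carrying a splicing-competent luciferase reporter gene; test concentration not given here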
[5] = target: Fibroblast growth factor 10 (Homo sapiens) (UniProt O15520); assay: FGF10 binders on small-molecule microarrays, primary screen, biochemical, small-molecule microarray, 635 nm fluorescence (AID 1102); conditions: FGF10 binding, fluorescence 635 nm, higher = more signal
[6] = tested on: glycogen synthase kinase-3 (GSK3A per assay name; protocol says GSK3B); assay: GSK3 binders on small-molecule microarrays, primary screen, biochemical, small-molecule microarray, 635 nm fluorescence, GSK3A (AID 1103); conditions: small-molecule microarray binding, fluorescence 635 nm; higher = more signal; also: the record names both GSK3A and GSK3B
[7] = target: Epidermal growth factor receptor (Homo sapiens) (UniProt P00533); assay: EGFR binders on small-molecule microarrays, primary screen, biochemical, small-molecule microarray, 635 nm fluorescence (AID 1104); conditions: EGFR binding, higher = more signal;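 also: score merges 667 nm emission intensity with spot signal to noise over triplicate slides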
[8] = target: Follistatin-related protein 3 (Homo sapiens) (UniProt O95633); assay: FSTL3 binders on small-molecule microarrays, primary screen, biochemical, small-molecule microarray, 635 nm fluorescence (AID 1105); conditions: FSTL3 binding, higher = more signal;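 also: score merges emission near 667 nm and signal to noise per printed spot across three slides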
[9] = target: Dickkopf-related protein 1 (Homo sapiens) (UniProt O94907); assay: DKK1 binders on small-molecule microarrays, primary screen, biochemical, small-molecule microarray, 635 nm fluorescence scan (AID 1106); conditions: DKK1 binding, higher = more signal;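 also: score merges emission near 667 nm with signal to noise over three replicate slides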
[10] = tested on: Inhibin beta A chain (activin A); assay: INHBA (activin A) binders on microarrays, primary screen, biochemical, small-molecule microarray, 635 nm fluorescence scan (AID 1107); conditions: small-molecule microarray binding, higher = more signal;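 also: mouse activin A protein probed at 4.33 µg/mL on printed slides; score merges bound-protein fluorescence near 667 nm with spot signal-to-noise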
[11] = tested on: Human papillomavirus type 1a protein E7 (residues 44-93); assay: HPV1a E7 fragment binders on microarrays, primary screen, biochemical, small-molecule microarray, residues 44-93, 635 nm fluorescence (AID 1108); conditions: small-molecule microarray binding, fluorescence 635 nm; higher = more signal;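 also: E7 fragment applied at 1 µg/mL in TBST for 1 h at 4 C; score combines spot fluorescence with its signal to noise ratio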
[12] = modulators of HCV replicon luciferase signal, primary screen, HCV replication inhibitor project, Huh7 cells, luciferase reporter (AID 1109); conditions: 48 h, higher = more signal;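 also: huh7 hepatoma cells harbouring a luciferase neomycin HCV replicon reporter; luciferase luminescence as measure of HCV replicon replication; test concentration not given here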
[13] = target: Left-right determination factor 2 (Homo sapiens) (UniProt O00292); assay: LEFTY2 binders on small-molecule microarrays, primary screen, biochemical, small-molecule microarray, 635 nm fluorescence scan (AID 1110); conditions: LEFTY2 binding, higher = more signal
[14] = target: Calmodulin-1 (Homo sapiens) (UniProt P0DP23); assay: CALM1 binders on microarrays, EGTA buffer, profiling panel, biochemical, small-molecule microarray, Cy5-labelled CALM1 (AID 1111); conditions: Cy5-CALM1 binding fluorescence, higher = more signal;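 also: labelled calmodulin applied in Tris saline Tween buffer holding calcium plus EGTA and DTT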
[15] = target: Calmodulin-1 (Homo sapiens) (UniProt P0DP23); assay: calcium-bound CALM1 binders on microarrays, profiling panel, artefact control for SMM control-protein annotation, biochemical, small-molecule microarray, Cy5-labelled CALM1, plus calcium (AID 1112); conditions: Cy5-CALM1 binding fluorescence, higher = more signal;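 also: score merges spot fluorescence with signal to noise from triplicate slides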
[16] = small-molecule microarray binders of probe aWnt5a, primary screen, biochemical, biotinylated probe, 635/667 nm fluorescence (AID 1113); conditions: higher = more signal;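 also: score merges 667 nm fluorescence intensity with signal-to-noise per printed feature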
[17] = small-molecule microarray binders of probe aShh, primary screen, biochemical, biotinylated probe, 635/667 nm fluorescence (AID 1114); conditions: higher = more signal;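 also: probe is biotin-labelled aShh protein from a stem cell growth factor screen; measures binding of labelled protein to compounds printed on the slide; score merges feature fluorescence at 667 nm with signal-to-noise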
[18] = small-molecule microarray binders of probe aNog, primary screen, biochemical, biotinylated probe, 635/667 nm fluorescence (AID 1115); conditions: higher = more signal;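 also: probe is biotinylated aNog protein used at 0.15 µg/mL for 1 h at 4 C; z-score combines 667 nm fluorescence of each spot with its signal to noise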
[19] = target: Torsin-1A-interacting protein 1 (Homo sapiens) (UniProt Q5JTV8); assay: LAP1 binders from COS7 cell lysate, primary screen, small-molecule microarray, 635/667 nm fluorescence (AID 1116); conditions: COS7-hLAP1 lysate binding, 635 nm fluorescence, higher = more signal
[20] = target: Alpha-bungarotoxin (Bungarus multicinctus) (UniProt P60615); assay: alpha-bungarotoxin binders on microarray, profiling panel, artefact control for SMM control protein annotation, biochemical, small-molecule microarray, Alexa647 label, 635/667 nm fluorescence (AID 1117); conditions: alpha-BTX-A647 binding fluorescence, higher = more signal
Sequence of Alpha-bungarotoxin (Bungarus multicinctus) (P60615 whole entry, looked up): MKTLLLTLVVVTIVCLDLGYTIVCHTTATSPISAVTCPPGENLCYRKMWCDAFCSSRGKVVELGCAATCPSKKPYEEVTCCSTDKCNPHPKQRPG

Sequence of Torsin-1A-interacting protein 1 (Homo sapiens) (Q5JTV8 whole entry, looked up): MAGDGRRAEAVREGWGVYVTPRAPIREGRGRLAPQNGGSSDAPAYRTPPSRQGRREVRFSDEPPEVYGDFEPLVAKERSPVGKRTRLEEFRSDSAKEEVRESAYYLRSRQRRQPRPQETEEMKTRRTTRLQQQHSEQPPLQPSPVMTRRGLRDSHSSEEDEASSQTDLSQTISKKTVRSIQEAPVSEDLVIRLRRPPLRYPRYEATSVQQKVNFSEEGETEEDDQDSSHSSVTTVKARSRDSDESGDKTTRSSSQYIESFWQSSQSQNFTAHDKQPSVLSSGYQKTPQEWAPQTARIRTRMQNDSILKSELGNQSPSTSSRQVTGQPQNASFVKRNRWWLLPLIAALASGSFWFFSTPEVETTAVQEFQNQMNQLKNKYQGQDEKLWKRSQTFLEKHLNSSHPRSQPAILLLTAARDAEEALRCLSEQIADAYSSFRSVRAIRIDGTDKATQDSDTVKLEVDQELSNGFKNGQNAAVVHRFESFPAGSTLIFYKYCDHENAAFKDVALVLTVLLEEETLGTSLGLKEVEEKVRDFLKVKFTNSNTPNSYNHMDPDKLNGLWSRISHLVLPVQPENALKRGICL
Sequence of Follistatin-related protein 3 (Homo sapiens) (O95633 whole entry, looked up): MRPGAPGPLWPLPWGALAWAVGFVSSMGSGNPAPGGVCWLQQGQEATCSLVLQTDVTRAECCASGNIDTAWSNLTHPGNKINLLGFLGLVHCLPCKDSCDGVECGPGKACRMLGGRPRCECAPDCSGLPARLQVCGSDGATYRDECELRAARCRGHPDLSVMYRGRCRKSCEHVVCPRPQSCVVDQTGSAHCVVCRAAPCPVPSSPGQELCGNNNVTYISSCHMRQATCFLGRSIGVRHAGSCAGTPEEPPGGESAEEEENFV
Sequence of Dickkopf-related protein 1 (Homo sapiens) (O94907 whole entry, looked up): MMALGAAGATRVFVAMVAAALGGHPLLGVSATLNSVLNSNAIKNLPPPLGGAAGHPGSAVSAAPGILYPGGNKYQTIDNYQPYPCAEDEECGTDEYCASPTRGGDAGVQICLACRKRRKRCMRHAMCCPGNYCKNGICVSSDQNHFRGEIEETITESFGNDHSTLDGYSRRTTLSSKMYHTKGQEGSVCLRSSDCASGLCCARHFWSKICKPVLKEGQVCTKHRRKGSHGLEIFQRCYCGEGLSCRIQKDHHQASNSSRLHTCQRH
Sequence of Left-right determination factor 2 (Homo sapiens) (O00292 whole entry, looked up): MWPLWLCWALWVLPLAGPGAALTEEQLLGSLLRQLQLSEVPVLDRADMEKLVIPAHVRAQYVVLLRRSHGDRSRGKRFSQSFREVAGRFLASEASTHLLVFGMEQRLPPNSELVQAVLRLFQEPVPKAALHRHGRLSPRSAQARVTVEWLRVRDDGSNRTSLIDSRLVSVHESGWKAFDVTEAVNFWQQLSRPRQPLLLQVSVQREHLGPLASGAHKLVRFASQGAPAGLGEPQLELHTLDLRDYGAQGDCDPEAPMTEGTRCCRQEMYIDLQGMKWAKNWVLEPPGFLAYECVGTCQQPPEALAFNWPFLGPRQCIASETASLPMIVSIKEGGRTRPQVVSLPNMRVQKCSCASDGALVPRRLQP
Sequence of Fibroblast growth factor 10 (Homo sapiens) (O15520 whole entry, looked up): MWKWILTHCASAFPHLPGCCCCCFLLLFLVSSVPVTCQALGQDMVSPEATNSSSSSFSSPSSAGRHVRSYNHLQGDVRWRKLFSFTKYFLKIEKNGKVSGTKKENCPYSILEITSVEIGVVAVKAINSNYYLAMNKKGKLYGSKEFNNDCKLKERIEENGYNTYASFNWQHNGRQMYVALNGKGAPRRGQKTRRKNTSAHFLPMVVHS
Sequence of Epidermal growth factor receptor (Homo sapiens) (P00533 whole entry, looked up): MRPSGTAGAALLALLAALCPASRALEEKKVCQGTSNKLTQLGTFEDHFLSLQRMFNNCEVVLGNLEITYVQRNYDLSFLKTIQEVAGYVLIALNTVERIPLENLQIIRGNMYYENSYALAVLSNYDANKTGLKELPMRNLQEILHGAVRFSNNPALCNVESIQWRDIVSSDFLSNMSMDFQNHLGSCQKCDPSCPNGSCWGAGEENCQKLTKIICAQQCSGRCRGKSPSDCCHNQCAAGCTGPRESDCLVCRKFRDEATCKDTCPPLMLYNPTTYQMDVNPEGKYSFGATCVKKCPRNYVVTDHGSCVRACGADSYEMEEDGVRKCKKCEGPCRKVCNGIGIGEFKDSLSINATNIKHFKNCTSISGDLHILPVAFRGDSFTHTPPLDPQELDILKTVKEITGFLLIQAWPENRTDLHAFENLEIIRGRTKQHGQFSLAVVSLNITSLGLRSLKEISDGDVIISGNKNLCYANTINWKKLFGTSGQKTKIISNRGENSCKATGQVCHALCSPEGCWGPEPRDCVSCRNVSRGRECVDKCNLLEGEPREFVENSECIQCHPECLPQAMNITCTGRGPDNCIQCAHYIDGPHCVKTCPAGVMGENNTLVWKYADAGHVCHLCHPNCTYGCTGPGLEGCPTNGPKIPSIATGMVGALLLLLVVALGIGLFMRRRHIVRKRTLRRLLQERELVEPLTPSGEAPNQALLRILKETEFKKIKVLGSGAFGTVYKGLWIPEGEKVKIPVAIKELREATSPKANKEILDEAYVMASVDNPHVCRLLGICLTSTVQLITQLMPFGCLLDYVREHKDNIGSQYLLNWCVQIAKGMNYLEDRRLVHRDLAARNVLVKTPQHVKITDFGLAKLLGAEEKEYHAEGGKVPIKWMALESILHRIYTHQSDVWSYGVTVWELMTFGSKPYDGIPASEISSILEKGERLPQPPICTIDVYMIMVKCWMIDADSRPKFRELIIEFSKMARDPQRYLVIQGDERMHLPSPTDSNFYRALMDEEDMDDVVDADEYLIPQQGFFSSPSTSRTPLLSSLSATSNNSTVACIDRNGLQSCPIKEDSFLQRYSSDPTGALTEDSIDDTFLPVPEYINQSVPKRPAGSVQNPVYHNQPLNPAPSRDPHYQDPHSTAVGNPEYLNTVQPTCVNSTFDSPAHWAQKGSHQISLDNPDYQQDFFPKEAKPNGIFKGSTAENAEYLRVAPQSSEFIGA

Compound | composite z-score [1] | composite z-score [2] | composite z-score [3] | z-score [4] | composite z-score [5] | composite z-score [6] | composite z-score [7] | composite z-score [8] | composite z-score [9] | composite z-score [10] | composite z-score [11] | z-score [12] | composite z-score [13] | composite z-score [14] | composite z-score [15] | composite z-score [16] | composite z-score [17] | composite z-score [18] | composite z-score [19] | composite z-score [20]
Cc1ccc(N2C(=O)c3ccccc3[C@](C)(C(=O)NCC(C)C)[C@@H]2c2ccc(CO)cc2)nc1 | 1.78 | 0.504 | 0.481 | -0.237 (inactive) | -0.587 | -0.856 | -0.45 | -0.775 | -0.29 | 1 | -1.1 | 0.324 | -0.337 | -0.584 | -1.07 | -0.0405 | -0.0257 | -0.172 | -0.367 | -0.809
CO[C@H]1O[C@H](CO)[C@@H](OC(=O)Nc2ccc(Oc3ccccc3)cc2)[C@H](OC(=O)Nc2ccccc2-c2ccccc2)[C@H]1OC(=O)Nc1ccccc1-c1ccccc1 | 1.35 | 0.542 | 0.748 | 2.76 (inactive) | 1.14 | 1.34 | 0.528 | 1.36 | 0.538 | 0.187 | 0.383 | -3.97 | 0.975 | 2.09 | -0.107 | 0.0676 | 0.11 | 0.786 | 1.77 | 2.98
CCN1C(C)=C(C(=O)OC)[C@@H](c2ccccc2)N2C(=O)[C@](O)(C(=O)OC)[C@@H](c3ccccc3)C(C(C)=O)=C12 | -1.67 | 0.182 | -0.539 | -2.82 (inactive) | 0.799 | 0.529 | 0.621 | 1.04 | 0.515 | 1.15 | -0.0269 | -0.279 | 0.784 | -0.693 | -0.0342 | -0.0125 | -0.262 | 0.19 | 0.0025 | -0.576
C=CCc1cccc([C@H]2N[C@H](C(=O)O)CC[C@@H]2C)c1 | 0.289 | -0.6 | -0.832 | -0.704 (inactive) | 0.219 | 0.706 | 0.793 | 0.778 | 1.22 | 1.12 | 0.175 | -0.222 | 0.956 | -0.962 | -1.26 | -0.232 | -0.271 | -0.539 | 0.0883 | -0.142
CC(C)N1CC=CC23O[C@@H]4/C=C\CCCOC(=O)C4[C@H]2C(=O)N(CCO)[C@@H]3C1=O (stereo not given in full) | 1.01 | 0.155 | 0.677 | -1.84 (inactive) | -0.363 | -0.456 | -1.02 | -0.516 | -1.08 | 1.45 | -0.526 | -0.648 | -0.999 | -0.428 | -0.793 | -0.188 | -0.0769 | -0.0624 | 2.9 | -0.493
COCCOC(=O)N1C(=O)[C@@]2(c3cc(C#CCNC(N)=O)ccc31)[C@H](c1ccc(OCCO)cc1)N1[C@H](c3ccccc3)[C@H](c3ccccc3)OC(=O)[C@H]1[C@@H]2C(=O)N1CCCCCCC1 | 0.795 | 1.48 | 1.11 | -0.908 (inactive) | 0.198 | -0.246 | 0.0212 | 0.895 | 0.199 | 1.69 | 0.853 | 0.225 | -0.11 | 0.914 | 0.966 | -0.027 | 0.485 | 0.401 | 0.242 | 1.24
Cc1ccc(S[C@]2(C(=O)NCCN3CCOCC3)CC(=O)N(C3Cc4ccccc4C3)[C@@H]2c2ccc(CO)cc2I)cc1 | 1.84 | 0.696 | 1.18 | -1.16 (inactive) | -0.303 | -0.909 | -1.65 | -0.359 | -0.408 | 0.72 | 0.0913 | -1.69 | -1.71 | -0.0071 | -0.0474 | 0.0718 | -0.0553 | 0.79 | 0.0697 | 1.74
C=C(CCCC)/C(=C/C[C@@H](OC(=O)c1ccncc1)c1ccc(CO)o1)c1cnc2ccccc2c1 | 0.201 | 0.144 | -0.524 | 0.0419 (inactive) | 1.48 | 1.32 | 1.36 | 1.62 | 1.53 | 1.82 | -0.41 | -1.13 | 1.48 | 1.38 | -0.0149 | 0.0973 | 0.213 | 0.889 | 2.1 | 2.29
C#CCNC(/C=C/c1ccccc1)CO (stereo not given) | 0.0921 | -0.234 | -0.565 | 0.00978 (inactive) | 0.311 | 0.149 | 0.553 | 0.326 | 0.545 | 0.394 | 0.105 | 0.501 | 0.421 | -0.0934 | -0.448 | -0.172 | 0.0121 | -0.0784 | 0.296 | 0.331
CC(=O)NCCCC[C@@H]1NC(=O)[C@H]2C[C@@H](C(=O)NCCCCCCN(C)C)[C@@H](c3cccc(OCCO)c3)N2C1=O | 1.5 | 0.822 | 0.649 | 0.567 (inactive) | 1.39 | 1.36 | 1.64 | 1.1 | 1.77 | 0.298 | 1.37 | 1.33 | 1.45 | -1.81 | -1.32 | -0.0185 | 0.323 | -0.0083 | 2.25 | 1.41
C=CCN1C(=O)[C@@]2(O[C@@H](CCn3cc([C@H](O)c4ccccc4)nn3)[C@H]([Si](C)(C)c3ccc(OC)cc3)[C@H]2C)c2cc(N3CCOC3=O)ccc21 | -0.412 | 0.16 | 0.338 | -2.62 (inactive) | 0.0752 | 0.472 | 0.135 | -0.0856 | 0.216 | 0.392 | -0.0922 | -3.71 | -0.125 | 0.0419 | 0.462 | -0.0754 | -0.2 | -0.0428 | 0.559 | -0.577
CC(C)C[C@@H]1NC(=O)[C@H]2C[C@@H](C(=O)NCCCCCC[N+](C)(C)C)[C@@H](c3ccc(O)cc3)N2C1=O | 1.46 | -0.196 | 0.0009 | -0.177 (inactive) | -0.563 | -0.595 | -0.403 | 1.28 | 0.505 | 0.446 | 0.183 | 0.549 | -0.29 | -0.602 | -0.781 | -0.229 | 0.0856 | -0.169 | 0.418 | -0.111
